# Results from paper PMC11006913.
# How the values were obtained:
# Assay in all cases: PBM; 200 nM protein, PBS
# Settings in all cases: dsDNA, one strand shown
# [1] = molecular target: HESX1 (Homo sapiens, UniProt Q9UBX0 95-180, R165K)
# [2] = molecular target: HOXB4 (Homo sapiens, UniProt P17483 148-234)
# [3] = molecular target: SHOX (Homo sapiens, UniProt O15266 103-189)
# [4] = molecular target: HESX1 (Homo sapiens, UniProt Q9UBX0 95-180)
# [5] = molecular target: HOXB4 (Homo sapiens, UniProt P17483 148-234, V174I)
# Chain of HOXB4 (Homo sapiens, UniProt P17483 148-234, V174I) (P17483 148-234 V174I): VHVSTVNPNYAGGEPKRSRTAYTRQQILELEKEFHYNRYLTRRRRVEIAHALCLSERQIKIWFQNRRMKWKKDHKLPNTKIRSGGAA
# [6] = molecular target: ALX1 (Homo sapiens, UniProt Q15699 118-204, L144V)
# Chain of ALX1 (Homo sapiens, UniProt Q15699 118-204, L144V) (Q15699 118-204 L144V): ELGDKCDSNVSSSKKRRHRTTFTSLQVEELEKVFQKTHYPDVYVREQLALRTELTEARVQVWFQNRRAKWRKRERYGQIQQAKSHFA
# [7] = molecular target: ALX3 (Homo sapiens, UniProt O95076 139-225, N203Q)
# Chain of ALX3 (Homo sapiens, UniProt O95076 139-225, N203Q) (O95076 139-225 N203Q): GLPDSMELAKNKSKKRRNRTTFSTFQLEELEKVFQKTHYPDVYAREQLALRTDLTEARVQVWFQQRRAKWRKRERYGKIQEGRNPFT
# [8] = molecular target: SHOX (Homo sapiens, UniProt O15266 103-189, R173C)
# Chain of SHOX (Homo sapiens, UniProt O15266 103-189, R173C) (O15266 103-189 R173C): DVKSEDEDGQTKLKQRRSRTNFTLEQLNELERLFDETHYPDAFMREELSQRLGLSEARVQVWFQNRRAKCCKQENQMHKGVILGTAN
# [9] = molecular target: ALX1 (Homo sapiens, UniProt Q15699 118-204, L144R)
# Chain of ALX1 (Homo sapiens, UniProt Q15699 118-204, L144R) (Q15699 118-204 L144R): as the sequence (Q15699 118-204 L144V) above, with V27R counted along it
# [10] = molecular target: ALX3 (Homo sapiens, UniProt O95076 139-225)
# Chain of ALX3 (Homo sapiens, UniProt O95076 139-225) (O95076 139-225): as the sequence (O95076 139-225 N203Q) above, with Q65N counted along it
# [11] = molecular target: PROP1 (Homo sapiens, UniProt O75360 56-141)
# Chain of PROP1 (Homo sapiens, UniProt O75360 56-141) (O75360 56-141): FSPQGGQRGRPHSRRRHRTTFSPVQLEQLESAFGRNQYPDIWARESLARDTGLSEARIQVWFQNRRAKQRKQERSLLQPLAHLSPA
# [12] = molecular target: HESX1 (Homo sapiens, UniProt Q9UBX0 95-180, R109Q)
# Chain of HESX1 (Homo sapiens, UniProt Q9UBX0 95-180, R109Q) (Q9UBX0 95-180 R109Q): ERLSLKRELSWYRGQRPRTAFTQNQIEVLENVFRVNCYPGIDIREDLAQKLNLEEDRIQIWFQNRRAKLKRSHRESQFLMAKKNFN
# [13] = molecular target: PROP1 (Homo sapiens, UniProt O75360 56-141, R99H)
# Chain of PROP1 (Homo sapiens, UniProt O75360 56-141, R99H) (O75360 56-141 R99H): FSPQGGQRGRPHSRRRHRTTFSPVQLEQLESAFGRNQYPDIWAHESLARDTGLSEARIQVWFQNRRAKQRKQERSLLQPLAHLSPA
# [14] = molecular target: ALX3 (Homo sapiens, UniProt O95076 139-225, L168Q)
# Chain of ALX3 (Homo sapiens, UniProt O95076 139-225, L168Q) (O95076 139-225 L168Q): as the sequence (O95076 139-225 N203Q) above, with L30Q, Q65N counted along it
# [15] = molecular target: HESX1 (Homo sapiens, UniProt Q9UBX0 95-180, P111T)
# Chain of HESX1 (Homo sapiens, UniProt Q9UBX0 95-180, P111T) (Q9UBX0 95-180 P111T): as the sequence (Q9UBX0 95-180 R109Q) above, with Q15R, P17T counted along it
# [16] = molecular target: ALX3 (Homo sapiens, UniProt O95076 139-225, L168V)
# Chain of ALX3 (Homo sapiens, UniProt O95076 139-225, L168V) (O95076 139-225 L168V): as the sequence (O95076 139-225 N203Q) above, with L30V, Q65N counted along it
# [17] = molecular target: PROP1 (Homo sapiens, UniProt O75360 56-141, F88S)
# Chain of PROP1 (Homo sapiens, UniProt O75360 56-141, F88S) (O75360 56-141 F88S): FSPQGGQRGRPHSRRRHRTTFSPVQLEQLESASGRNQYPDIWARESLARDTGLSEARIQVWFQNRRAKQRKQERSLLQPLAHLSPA
# [18] = molecular target: HESX1 (Homo sapiens, UniProt Q9UBX0 95-180, F115L)
# Chain of HESX1 (Homo sapiens, UniProt Q9UBX0 95-180, F115L) (Q9UBX0 95-180 F115L): as the sequence (Q9UBX0 95-180 R109Q) above, with Q15R, F21L counted along it
# [19] = molecular target: ALX1 (Homo sapiens, UniProt Q15699 118-204)
# Chain of ALX1 (Homo sapiens, UniProt Q15699 118-204) (Q15699 118-204): as the sequence (Q15699 118-204 L144V) above, with V27L counted along it
# [20] = molecular target: ALX3 (Homo sapiens, UniProt O95076 139-225, N203S)
# Chain of ALX3 (Homo sapiens, UniProt O95076 139-225, N203S) (O95076 139-225 N203S): as the sequence (O95076 139-225 N203Q) above, with Q65S counted along it
# Chain of SHOX (Homo sapiens, UniProt O15266 103-189) (O15266 103-189): as the sequence (O15266 103-189 R173C) above, with C71R counted along it
# Chain of HESX1 (Homo sapiens, UniProt Q9UBX0 95-180, R165K) (Q9UBX0 95-180 R165K): as the sequence (Q9UBX0 95-180 R109Q) above, with Q15R, R71K counted along it
# Chain of HESX1 (Homo sapiens, UniProt Q9UBX0 95-180) (Q9UBX0 95-180): as the sequence (Q9UBX0 95-180 R109Q) above, with Q15R counted along it
# Chain of HOXB4 (Homo sapiens, UniProt P17483 148-234) (P17483 148-234): as the sequence (P17483 148-234 V174I) above, with I27V counted along it
Sequence,binding signal [1],binding signal [2],binding signal [3],binding signal [4],binding signal [5],binding signal [6],binding signal [7],binding signal [8],binding signal [9],binding signal [10],binding signal [11],binding signal [12],binding signal [13],binding signal [14],binding signal [15],binding signal [16],binding signal [17],binding signal [18],binding signal [19],binding signal [20]
AATTAATA,"12.2 upbm affinity estimate (log intensity, higher = more binding, comparable within an allelic series)","13.2 upbm affinity estimate (log intensity, higher = more binding, comparable within an allelic series)","12 upbm affinity estimate (log intensity, higher = more binding, comparable within an allelic series)","12.1 upbm affinity estimate (log intensity, higher = more binding, comparable within an allelic series)","13.9 upbm affinity estimate (log intensity, higher = more binding, comparable within an allelic series)","11.8 upbm affinity estimate (log intensity, higher = more binding, comparable within an allelic series)","8.72 upbm affinity estimate (log intensity, higher = more binding, comparable within an allelic series)","9.56 upbm affinity estimate (log intensity, higher = more binding, comparable within an allelic series)","11.6 upbm affinity estimate (log intensity, higher = more binding, comparable within an allelic series)","12.5 upbm affinity estimate (log intensity, higher = more binding, comparable within an allelic series)","11.3 upbm affinity estimate (log intensity, higher = more binding, comparable within an allelic series)","9.32 upbm affinity estimate (log intensity, higher = more binding, comparable within an allelic series)","11.4 upbm affinity estimate (log intensity, higher = more binding, comparable within an allelic series)","10.7 upbm affinity estimate (log intensity, higher = more binding, comparable within an allelic series)","10.8 upbm affinity estimate (log intensity, higher = more binding, comparable within an allelic series)","10.3 upbm affinity estimate (log intensity, higher = more binding, comparable within an allelic series)","8.02 upbm affinity estimate (log intensity, higher = more binding, comparable within an allelic series)","8.27 upbm affinity estimate (log intensity, higher = more binding, comparable within an allelic series)","12.3 upbm affinity estimate (log intensity, higher = more binding, comparable within an allelic series)","8.82 upbm affinity estimate (log intensity, higher = more binding, comparable within an allelic series)"
TAATTATA,"12.8 upbm affinity estimate (log intensity, higher = more binding, comparable within an allelic series)","13.5 upbm affinity estimate (log intensity, higher = more binding, comparable within an allelic series)","12.3 upbm affinity estimate (log intensity, higher = more binding, comparable within an allelic series)","12.9 upbm affinity estimate (log intensity, higher = more binding, comparable within an allelic series)","14.3 upbm affinity estimate (log intensity, higher = more binding, comparable within an allelic series)","12 upbm affinity estimate (log intensity, higher = more binding, comparable within an allelic series)","8.6 upbm affinity estimate (log intensity, higher = more binding, comparable within an allelic series)","9.85 upbm affinity estimate (log intensity, higher = more binding, comparable within an allelic series)","11.6 upbm affinity estimate (log intensity, higher = more binding, comparable within an allelic series)","12.8 upbm affinity estimate (log intensity, higher = more binding, comparable within an allelic series)","11.7 upbm affinity estimate (log intensity, higher = more binding, comparable within an allelic series)","9.16 upbm affinity estimate (log intensity, higher = more binding, comparable within an allelic series)","11.7 upbm affinity estimate (log intensity, higher = more binding, comparable within an allelic series)","10.9 upbm affinity estimate (log intensity, higher = more binding, comparable within an allelic series)","11.5 upbm affinity estimate (log intensity, higher = more binding, comparable within an allelic series)","10.6 upbm affinity estimate (log intensity, higher = more binding, comparable within an allelic series)","8.03 upbm affinity estimate (log intensity, higher = more binding, comparable within an allelic series)","8.06 upbm affinity estimate (log intensity, higher = more binding, comparable within an allelic series)","12.7 upbm affinity estimate (log intensity, higher = more binding, comparable within an allelic series)","8.74 upbm affinity estimate (log intensity, higher = more binding, comparable within an allelic series)"
AATTAATT,"13.4 upbm affinity estimate (log intensity, higher = more binding, comparable within an allelic series)","13.4 upbm affinity estimate (log intensity, higher = more binding, comparable within an allelic series)","12.8 upbm affinity estimate (log intensity, higher = more binding, comparable within an allelic series)","13.2 upbm affinity estimate (log intensity, higher = more binding, comparable within an allelic series)","14.1 upbm affinity estimate (log intensity, higher = more binding, comparable within an allelic series)","12.4 upbm affinity estimate (log intensity, higher = more binding, comparable within an allelic series)","8.51 upbm affinity estimate (log intensity, higher = more binding, comparable within an allelic series)","10.3 upbm affinity estimate (log intensity, higher = more binding, comparable within an allelic series)","12 upbm affinity estimate (log intensity, higher = more binding, comparable within an allelic series)","13 upbm affinity estimate (log intensity, higher = more binding, comparable within an allelic series)","12.1 upbm affinity estimate (log intensity, higher = more binding, comparable within an allelic series)","10.3 upbm affinity estimate (log intensity, higher = more binding, comparable within an allelic series)","12.2 upbm affinity estimate (log intensity, higher = more binding, comparable within an allelic series)","11.3 upbm affinity estimate (log intensity, higher = more binding, comparable within an allelic series)","11.8 upbm affinity estimate (log intensity, higher = more binding, comparable within an allelic series)","10.9 upbm affinity estimate (log intensity, higher = more binding, comparable within an allelic series)","8.05 upbm affinity estimate (log intensity, higher = more binding, comparable within an allelic series)","8.57 upbm affinity estimate (log intensity, higher = more binding, comparable within an allelic series)","13 upbm affinity estimate (log intensity, higher = more binding, comparable within an allelic series)","8.78 upbm affinity estimate (log intensity, higher = more binding, comparable within an allelic series)"
CTAATTAA,"13.8 upbm affinity estimate (log intensity, higher = more binding, comparable within an allelic series)","13.3 upbm affinity estimate (log intensity, higher = more binding, comparable within an allelic series)","13.4 upbm affinity estimate (log intensity, higher = more binding, comparable within an allelic series)","13.6 upbm affinity estimate (log intensity, higher = more binding, comparable within an allelic series)","13.9 upbm affinity estimate (log intensity, higher = more binding, comparable within an allelic series)","12.3 upbm affinity estimate (log intensity, higher = more binding, comparable within an allelic series)","8.64 upbm affinity estimate (log intensity, higher = more binding, comparable within an allelic series)","11.1 upbm affinity estimate (log intensity, higher = more binding, comparable within an allelic series)","11.9 upbm affinity estimate (log intensity, higher = more binding, comparable within an allelic series)","12.9 upbm affinity estimate (log intensity, higher = more binding, comparable within an allelic series)","12.2 upbm affinity estimate (log intensity, higher = more binding, comparable within an allelic series)","11.2 upbm affinity estimate (log intensity, higher = more binding, comparable within an allelic series)","12.4 upbm affinity estimate (log intensity, higher = more binding, comparable within an allelic series)","11.6 upbm affinity estimate (log intensity, higher = more binding, comparable within an allelic series)","12.6 upbm affinity estimate (log intensity, higher = more binding, comparable within an allelic series)","11.4 upbm affinity estimate (log intensity, higher = more binding, comparable within an allelic series)","8.3 upbm affinity estimate (log intensity, higher = more binding, comparable within an allelic series)","8.61 upbm affinity estimate (log intensity, higher = more binding, comparable within an allelic series)","12.9 upbm affinity estimate (log intensity, higher = more binding, comparable within an allelic series)","8.84 upbm affinity estimate (log intensity, higher = more binding, comparable within an allelic series)"
